Screens as filed in PubChem.
Hits are enriched below; roughly 3.6% of the tested compounds scored in any of these assays.
Autofluor counter: flagged as autofluorescent in microsphere protease counterscreen | compound autofluorescence counterscreen, microsphere flow cytometry; stronger effect = higher value | fluorescence intensity (test concentration not listed) | 360,000 tested, 3.1% active; in the data active means fluorescence intensity above about 16000; inconclusive means no clear call, values can overlap the other calls
MazEF act: increases E. coli MazEF RNase cleavage of RNA | AID 504720 | activation, % at 20 µM | FAM/BHQ RNA-DNA oligo cleavage fluorescence, 5 h | P0AE70 | 350,000 tested, 0.32% active; in the data active means activation above about 50%
Anthrax LF prot: inhibitors of Bacillus anthracis lethal factor protease | multiplex microsphere protease cleavage assay, LF | inhibition, % at 10 µM | 360,000 tested, 0.12% active | AID 588501; further: plate controls were buffer without enzyme for full effect and enzyme alone for no effect
BoNT-F LC inh: BoNT F light chain protease inhibition; inhibition, % at 10 µM; Multiplex microsphere protease cleavage assay, flow cytometry; 360,000 tested, 0.22% active; in the data active means inhibition above about 35%, passing the limit was not always enough; inconclusive means no clear call, values can overlap the other calls; further: plate controls were buffer without enzyme for full effect and enzyme alone for no effect
BoNT-A LC inh2: BoNT A light chain protease inhibition; multiplex microsphere protease substrate cleavage, flow cytometry; inhibition, % at 10 µM; 360,000 tested, 0.17% active; further: plate controls were buffer without enzyme for full effect and enzyme alone for no effect
Numbers without * were called inactive; ? = inconclusive; nt = no result given. Unless noted, no stated cut-off is given here; in the data, active means inhibition above about 30%; inconclusive means no clear call, values can overlap the other calls; inactive means below that.

SMILES	Autofluor counter	MazEF act	Anthrax LF prot	BoNT-F LC inh	BoNT-A LC inh2
O=C(c1ccco1)N1CCN(C(=O)c2sccc2-c2ccccc2)CC1	20729*	-2	-2	-2	-1
CCOC(=O)C1=C(C)OC(N)=C(C#N)C1c1cccs1 (stereo not given)	4194	-7	-3	-7	-1
Cc1ccc(NC(=O)CSc2ncn(-c3ccccc3)n2)cc1C	15505	7	2	2	3
Cc1ccc(CS(=O)(=O)CCC(=O)NCCc2ccccc2)cc1	3901	-19	1	10	0
CCc1cc(C(=O)N2CCN(C(=O)c3ccccc3)CC2)sc1C	5916	-4	-1	0	-2
Cc1nc(SC(C(=O)c2ccccc2)c2ccccc2)n[nH]1 (stereo not given)	20864*	-7	0	5	4
Cc1nc(N2CCN(c3ccccc3)CC2)nc2c1C(=O)CC(c1ccccc1)C2 (stereo not given)	17903*	-11	-12	6	6
COc1ccc(CN2CCN(c3cccc(C)c3C)CC2)cc1OC	17421*	3	-14	10	6
COc1ccc(C(=O)CSc2nnc(-c3cc4ccccc4cc3O)n2Cc2ccco2)cc1	23275*	5	-4	-6	-1
COc1ccccc1OCCNc1ccc(S(=O)(=O)N2CCCC2)cn1	nt	167*	nt	nt	nt
O=C(c1ccco1)N1CCN(CC2CC3C=CC2C3)CC1 (stereo not given)	20016*	4	0	2	1
COc1cc(-c2cc(C(=O)Nc3c(Cl)cc(Cl)cc3Cl)c3ccccc3n2)cc(OC)c1OC	2185	-7	1	-3	1
CSc1ccc(CN2CCC2(C)C(=O)Nc2ccc3c(c2)OCO3)cc1 (stereo not given)	3430	nt	-2	-1	0
O=C(Nc1nnc(S(=O)(=O)N2CCN(c3ccc(F)cc3)CC2)s1)c1ccco1	5784	4	-3	-9	-2
COc1ccc(C2=NOC(COc3ccc4c(C)cc(=O)oc4c3)C2)c(OC)c1 (stereo not given)	3880	-1	?	-24	-8
COc1ccccc1-n1c(SCC(N)=O)nnc1-c1ccc(S(=O)(=O)N2CCCCC2)cc1	22234*	7	0	4	0
COc1ccc(OC)c(-c2cc(C(=O)Nc3cc(C)n(Cc4ccc(Cl)cc4)n3)no2)c1	23480*	-28	-7	-3	-2
Cc1nn(Cc2ccc(F)cc2)c(C)c1NC(=O)c1cc(-c2ccc3c(c2)OCO3)on1	11194	-69	-5	-4	-1
COc1cc(C(=O)/C=C/c2cccnc2)c([N+](=O)[O-])cc1OC	3629	6	-2	-3	0
CS(=O)(=O)N1CCC(C(=O)Nc2cccc(Cl)c2Cl)CC1	nt	3	nt	nt	nt
COc1ccc(NC(=O)COC(=O)CCc2ccccc2)c(OC)c1	4371	5	-2	4	-1
CC(c1ccccc1)C1C(C#N)=C(N)OC2=C1C(=O)CC(C)(C)C2 (stereo not given)	23366*	-3	-1	0	-2
COC(=O)Cn1cnc2c(C#N)c3n(c2c1=O)CCCCC3	23066*	1	1	0	0
CC(C)C(c1nnnn1C1CCCC1)N1CCCc2ccccc21 (stereo not given)	24060*	1	-2	-2	-3
O=C(NCc1ccc2c(c1)OCO2)c1ccc(COc2cc(Cl)ccc2Cl)o1	18111*	-3	1	18	10
SMILES	Autofluor counter	MazEF act	Anthrax LF prot	BoNT-F LC inh	BoNT-A LC inh2
CCN(CC)S(=O)(=O)c1cccc(S(=O)(=O)c2cccc(S(=O)(=O)N(CC)CC)c2)c1	22967*	-1	-5	0	?
O=c1[nH]cnc2c1cnn2Cc1ccccc1	21532*	5	-3	2	?
Cc1onc(-c2ccccc2)c1-c1n[nH]c(=S)n1-c1ccccc1Cl	22416*	3	-2	-2	-1
CCN(CC(=O)NCc1cccs1)C(=O)C(c1ccccc1)c1ccccc1	3804	4	1	2	-1
COc1ccc(C(=O)NC(C(=O)OCC(=O)Nc2sccc2C(N)=O)C(C)C)cc1 (stereo not given)	6179	-12	8	6	2
S=C(Nc1cccc(Cl)c1)N1CCOCC1	22806*	2	-2	2	1
CCOCCn1c(N2CCCC2)nc2c1c(=O)[nH]c(=O)n2C	nt	-3	nt	nt	nt
NNS(=O)(=O)c1ccc(N2CCCC2=O)c([N+](=O)[O-])c1	3080	227*	-6	-1	-2
CCOC(=O)c1ccc(-n2c(N)c(C(=O)NCc3ccco3)sc2=S)cc1	23235*	5	-1	0	2
Cc1cccc2cc(C(c3nnnn3Cc3ccccc3)N3CCN(C)CC3)c(=O)[nH]c12 (stereo not given)	19831*	4	0	1	1
Cc1cc2n(n1)SC(Nc1ccc(F)cc1)N2 (stereo not given)	nt	-7	nt	nt	nt
CC1CN1c1cc2c(c3c1ccn3C)C1CCC2C1 (stereo not given)	5654	nt	-11	-14	0
Cc1ccc(C(=O)N/C(=C/c2ccc(-c3cc(C(F)(F)F)ccc3Cl)o2)C(=O)NCc2cccnc2)cc1	8011	-18	-5	-5	0
CCNC(=O)COc1cccc2ccccc12	21317*	4	-1	0	-1
C=CCN1C(=O)c2cccc3c(N4CCCCC4)ccc(c23)C1=O	6017	-6	15	14	30*
Clc1ccc(CSc2snnc2-c2ccccc2)cc1	?	-2	?	?	?
CC(CCC(=O)O)C1CCC2C3C(O)CC4CC(O)CCC4(C)C3CC(O)C12C (stereo not given)	5709	11	-9	-19	-1
Cc1ccc(NC(=S)NCc2cccn2C)cc1	22735*	-18	-3	-6	1
O=C(NCc1ccccc1)N1CCn2c(nc3ccccc32)C1	19281*	-7	-3	0	2
Cc1ccc(S(=O)(=O)NC(=O)C2(C)CCN2C(=O)Cc2ccc(Cl)cc2Cl)cc1 (stereo not given)	2867	nt	-6	-2	0
Cc1noc(C)c1CS(=O)(=O)c1ccc(Br)cc1	10237	-5	2	-1	0
Cc1ccc(S(=O)(=O)/N=C(\N)Nc2nc(C)c3ccc(C)cc3n2)cc1	10869	-4	-2	0	0
CCC1(CC)C(=O)NC(=O)NC1=Nc1ccccc1	1967	4	0	0	0
